# Bioassay records as filed in PubChem BioAssay.
# CYP2C9 inhib = blocks human cytochrome P450 2C9; P11712; CYP2C9 Supersomes, luciferin-H conversion, luminescence; inhibition, % at 5 µM; 96,000 compounds, 20% hits; AID 777;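 active = blocking of liver enzyme CYP2C9 beyond about 50% at 5 µM, limit read from the data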
# Cav32 inh = inhibitors of human Cav3.2 T-type calcium channel | B-score at 10 µM | 100,000 compounds, 4% hits | O95180 | Cav3.2-expressing cells, Fluo-4 calcium fluorescence FDSS; stronger effect = lower value;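 active = single-dose well whose peak fluorescence ratio is a statistical outlier from its plate by either plate-standardised score or position-corrected B-score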
# CYP2C19 activ = cytochrome P450 2C19 (human) activation; P33261; 96,000 tested, under 10 active; recombinant CYP2C19, luciferin-H EGE luminescence; stronger effect = higher value; 0 = fully inhibited enzyme, 1 = untreated enzyme; AID 1025; activation factor at 5 µM;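 active = activation factor of at least 2 at 5 µM in the primary screen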;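 note: 0 = wells with 2.5 mM tranylcypromine and 1 = vehicle-only wells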
# Target sequence (P33261 whole entry, looked up): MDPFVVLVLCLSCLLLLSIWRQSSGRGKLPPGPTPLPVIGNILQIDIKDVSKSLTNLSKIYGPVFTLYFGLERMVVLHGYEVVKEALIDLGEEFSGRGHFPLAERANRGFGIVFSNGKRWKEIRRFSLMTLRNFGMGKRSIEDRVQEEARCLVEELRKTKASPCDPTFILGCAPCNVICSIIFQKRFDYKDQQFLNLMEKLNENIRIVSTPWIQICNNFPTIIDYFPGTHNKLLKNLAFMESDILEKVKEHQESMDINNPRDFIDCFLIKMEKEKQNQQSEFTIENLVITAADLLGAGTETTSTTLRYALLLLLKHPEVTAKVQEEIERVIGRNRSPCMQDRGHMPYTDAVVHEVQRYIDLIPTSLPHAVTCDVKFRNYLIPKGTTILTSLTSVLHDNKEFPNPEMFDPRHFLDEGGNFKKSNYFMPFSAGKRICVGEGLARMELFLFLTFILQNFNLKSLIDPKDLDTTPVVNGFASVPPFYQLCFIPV
# CYP2C9 activ = activators of human CYP2C9. activation factor at 5 µM. P11712. recombinant CYP2C9, luciferin-H conversion, luminescence; stronger effect = higher value; factor 1 = untreated enzyme, 0 = blocked. 96,000 compounds, 1.4% hits;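 active = activation factor of 2 or more for CYP2C9 at a 5 µM dose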;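 note: 0 = sulfaphenazole-blocked wells and 1 = vehicle-only wells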
# CYP2C19 inhib = blocks human cytochrome P450 2C19; P33261; CYP2C19 Supersomes, luciferin-H EGE luminescence, 30 min; inhibition, % at 5 µM; 96,000 compounds, 21% hits;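 active = CYP2C19 inhibition above a set limit at 5 µM in the primary screen, cut at about 50% in these data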;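 note: plate controls were negative control wells for no effect and 2.5 mM tranylcypromine positive control for full effect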
# * hit, by the source's call; x = no result given. Compounds with a hit are over-represented: about 27% of the library has one in this group of screens.
SMILES,CYP2C9 inhib,Cav32 inh,CYP2C19 activ,CYP2C9 activ,CYP2C19 inhib
OCCCCNCc1ccc(OCc2ccc(Cl)cc2)cc1,-13,1.3,1,1.1,-4
COC(=O)c1cn(CCOc2ccccc2)c2ccccc12,97*,x,0,0,96*
CCC(C)(C)NC(=O)C(c1ccc(F)cc1)N(Cc1ccco1)C(=O)CCC(=O)Nc1ccccn1 (centres undefined),7,-8.8*,0.9,0.9,8
CCCC1CC(c2csc(N)n2)CCO1 (centres undefined),76*,1.1,0.2,0.2,80*
CC1=C(C(=O)Nc2ccc([N+](=O)[O-])cc2)C(c2cccc(C(F)(F)F)c2)NC(=S)N1c1ccccc1 (centres undefined),89*,-6.7*,0.9,0.1,15
N#Cc1ccsc1NC(=O)COc1ccc(-c2nnco2)cc1,95*,-0.3,0.2,0,78*
COc1cccc(-n2c(SCC(=O)NCCc3ccccc3)nnc2-c2ccoc2C)c1,88*,-8*,0,0.1,98*
COc1ccc(C(O)CNc2ccc(C)cc2)cc1 (centres undefined),16,-0.34,0.1,0.8,92*
Cc1ccc(S(=O)(=O)Nc2nc3n(n2)C(c2ccc(Cl)cc2)CC(=O)N3)cc1 (centres undefined),-12,0.029,1.2,1.1,-18
COc1cc2cc(Oc3ccc4ccc(=O)oc4c3)c(=O)oc2cc1OC(=O)/C=C/c1ccccc1,x,0.24,x,x,x
CC1CN(C2CCN(C(=O)COc3ccc(Cl)cc3)CC2)CC(C)O1 (centres undefined),3,0.36,0.9,1,9
COc1cc(C2C(C#N)=C(N)N(Nc3ccccc3)C3=C2C(=O)CC(C)(C)C3)ccc1OCc1ccccc1 (centres undefined),79*,-2.7,0.8,0.2,21
CN(C)S(=O)(=O)c1ccc(C(=O)OCn2nnc3ccccc3c2=O)cc1,59*,0.14,1,0.4,5
Cc1c(C)n(CC(O)CN2C(=O)c3ccccc3S2(=O)=O)c2ccccc12 (centres undefined),97*,-6.8*,0,0,98*
Cc1cc(N2CCN(S(=O)(=O)c3ccc4c(c3)OCCO4)CC2)n2ncnc2n1,3,0.74,0.8,1,16
NC(=O)NC(Cc1ccccc1)c1ccccc1 (centres undefined),2,0.95,0.5,1,47
COC(=O)c1ccc(-c2nc(-c3ccc(Br)o3)no2)cc1,29,-0.94,0.8,0.7,19
CC(CCc1ccccc1)NC(=O)c1ccco1 (centres undefined),x,0.053,x,x,x
O=C(Nc1ccc2nc(-c3ccc(Br)o3)[nH]c2c1)c1ccco1,40,x,0.8,0.6,25
Cc1cc(NC(=O)CSc2nc3c(c(=O)n2Cc2ccccc2)SC(C)C3)no1 (centres undefined),x,0.21,x,x,x
CO/N=C(/CNC(=O)c1cccc(Cl)c1)c1ccc(Cl)cc1,68*,x,0.1,0.3,92*
COc1ccc(N2CCN(C(=O)C3CCCO3)CC2)cc1 (centres undefined),-13,0.073,0.9,1.1,11
N#CCCN(CCC#N)C(=O)c1ccc2c(c1)OCO2,-8,0.7,1,1.1,-4
COc1ccc(OC)c(CNn2c(-c3cccc(C)c3)nc3ccccc3c2=O)c1,80*,-0.12,0.1,0.2,89*
O=S(=O)(NCc1ccccc1)c1ccc(S(=O)(=O)N(Cc2ccccn2)Cc2ccco2)cc1,13,0.14,0.9,0.9,6
SMILES,CYP2C9 inhib,Cav32 inh,CYP2C19 activ,CYP2C9 activ,CYP2C19 inhib
CCOC(=O)CS(=O)(=O)c1ccccc1,-14,0.61,1.1,1.1,-8
Cc1c(C(=O)Nc2ccccn2)oc2ccccc12,30,-1.2,0.7,0.7,34
Clc1ccccc1CSc1ncn(-c2ccccc2)n1,x,-2,x,x,x
CC1CCCCN1S(=O)(=O)c1ccc(NC(=O)c2ccco2)cc1 (centres undefined),72*,-0.031,0.4,0.3,59*
CCN(CC(=O)NC1CCCCCC1)S(=O)(=O)c1ccccc1,21,0.16,0.7,0.8,28
c1ccc2sc(N3CCOCC3)nc2c1,-4,0.8,0.9,1,13
CC(NC(=O)c1ccco1)C(c1cccs1)N1CCN(c2ccccc2)CC1 (centres undefined),25,-1.9,0.4,0.7,56*
